Screening results: PubChem, National Center for Advancing Translational Sciences (NCATS)
PNC inhibitor: perinucleolar compartment assembly inhibition. PC3M PTB-GFP, PNC prevalence imaging, 16 h; stronger effect = lower value. hit rate 3.1% among 140,000. activity change (PNC), negative = inhibition, % at 10 µM;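 active means readout at or below -70, meaning at least 70% loss of cells showing the perinucleolar compartment, a nuclear body marking cancer cells; inconclusive means readout between -30 and a set limit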
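PC3M cells stably expressing PTB-GFP, 750–1000 cells/well, treated 16 h at 37 °C with compound (23 nl of library stock), in duplicate. After paraformaldehyde fixation and Hoechst stain, imaged at 20x; PNC prevalence scored by image analysis.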
HTT aggregate: inhibitors of mutant huntingtin aggregate formation in PC12 cells; PC12 HttQ103-GFP aggregates, Acumen cytometry, 40 h; Potency, µM (doses to about 46.1 µM), hits mostly inhibitors; hit rate 1.1% among 220,000; further: nearly all actives have a fitted effect of over 60% in size
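PC12 cells with ecdysone-inducible HTT exon1 Q103-GFP, induced by 100 nM tebufenozide, given compounds in a concentration series. GFP aggregates (1–25 um, 6 SD above background) counted in lysates by laser-scanning cytometry, 488 nm excitation.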
HTT ATP protect: Huntington cell model cytoprotection by ATP luminescence. hit rate 0.14% among 230,000. Potency, µM (series often up to 56.4 µM), actives largely listed as activators. PC12 HTT-Q103 induced, cytoprotection, ATP luminescence, 40 h; further: nearly all actives have a fitted effect of over 45% in size
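PC12 cells with ecdysone-inducible HTT exon 1 Q103-GFP, induced with 100 nM tebufenozide and co-treated with library compounds in a dose series (1536-well, 1500 cells/well). Cytoprotection read as ATP content by ATPlite luminescence.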
Each line names hits and unclear results; the compound was inactive in the other large screens; ! = a repeat was not active. The sample as a whole holds a higher share of hits than the screen did. Unless noted, the call rests on the fitted dose curve; in most records, active means well fitted curve in the direction sought with a large enough effect; inconclusive means small, poorly fitted or top-dose-only effect, or another doubt; inactive means no such curve, though single readings can be large; an effect the other way counts as inactive or inconclusive.

Cc1ccccc1N=Nc1c(C)[nH]n(-c2ccccc2)c1=O	none (no result: PNC inhibitor)
CC(Oc1ccc(Br)cc1)c1nc2c3ccccc3nc(=S)n2[nH]1 (centres undefined)	HTT aggregate 8.9µM (no result: PNC inhibitor)
COc1ccc(C(=O)Nc2cc(OC)nc(OC)n2)cc1	PNC inhibitor -81.0
O=C(COc1ccccc1Cl)Nc1ccc2c(c1)OCCO2	none
C=CCn1c(COc2ccccc2)nnc1SCC(=O)N/N=C/c1ccc(C)cc1	none
CC(C)(C)C(=O)n1nc(-c2ccccc2)oc1=O	PNC inhibitor -109 (no result: HTT ATP protect)
CN1CCN(/N=C/c2c3ccccc3c(Cl)c3ccccc23)CC1	HTT aggregate inconclusive (no result: PNC inhibitor)
Cc1nc2ccc(S(=O)(=O)NC(C(=O)N3CCCC3)C(C)C)cc2s1 (centres undefined)	PNC inhibitor inconclusive
O=c1c2c3c(sc2ncn1/N=C/c1ccccc1)CCCC3	none
O=C(NCCc1cn2ccccc2n1)c1cc(COc2ccc3ncccc3c2)on1	HTT aggregate 11µM (no result: PNC inhibitor)
CCNc1ncc2nc(C)c(=O)n(CCc3ccccc3)c2n1	none (no result: PNC inhibitor, HTT aggregate)
Fc1ccc(CNc2nc(-c3ccco3)cc(C(F)(F)F)n2)cc1	none
Brc1ccc(CSc2ncnc3nc[nH]c23)cc1	PNC inhibitor inconclusive
Cn1c(SCc2ccccc2)nnc1-c1ccc2c(c1)OCO2	none
COc1ccc(C2C(C(=O)N3CC(C)CC(C)C3)c3ccccc3C(=O)N2C)cc1 (centres undefined)	none
Fc1ccc(-c2cc(C(F)(F)F)nc(NCc3cccs3)n2)cc1	PNC inhibitor -113.4 (no result: HTT ATP protect)
Cc1ccc(NC(=O)CSc2nnc(-c3cccnc3)n2-c2ccc(C)cc2)cc1	none
COc1cccc([C@H]2Oc3ccc(OC)cc3/C(=N\O[C@@H]3O[C@H](COC(C)=O)[C@H](OC(C)=O)[C@H](OC(C)=O)[C@H]3OC(C)=O)[C@@H]2O)c1	none (no result: PNC inhibitor, HTT aggregate)
CCOC(=O)c1c(NC(=O)c2c(-c3ccccc3)noc2C)sc(C)c1-c1ccccc1	PNC inhibitor -103
Cc1cc(O)c(C(C)C)cc1NS(=O)(=O)c1ccccc1	PNC inhibitor inconclusive, HTT aggregate 5µM
C=CCc1cccc(/C=N/NC(=O)c2ccccc2OC)c1O	HTT aggregate inconclusive (no result: PNC inhibitor)
CCOC(=O)c1ccc(-n2c(O)c(/C=N/NC(=O)C3COc4ccccc4O3)c3ccccc3c2=O)cc1 (centres undefined)	HTT aggregate 17.8µM
Cc1cc(C)c2nc(NNC(=O)c3cc(-c4cccs4)nc4ccccc34)sc2c1	HTT aggregate inconclusive (no result: HTT ATP protect)
CCOC(=O)/C(C#N)=C1\Nc2ccccc2N=C1N(CC(C)C)CC(C)C	HTT aggregate inconclusive
Nc1c(S(=O)(=O)c2ccccc2)c2nc3ccccc3nc2n1/N=C/c1cccc(O)c1	none
CCOc1cc(C2C(C(=O)OC)=C(C)N=C3SC(C)C(=O)N32)ccc1OC(C)=O (centres undefined)	none
COc1cc(OC)c(-c2nn3c(-c4ccncc4)nnc3s2)cc1OC	PNC inhibitor -136
Cc1c(C(=O)Nc2ccc3c4c(cccc24)CC3)cccc1[N+](=O)[O-]	none
Cc1cccc(/C=N/Nc2ccc3ccccc3n2)c1	HTT aggregate inconclusive (no result: PNC inhibitor)
CCOC(=O)C(C(=O)NCCCN1CCOCC1)C1CCCCC1 (centres undefined)	PNC inhibitor -100
COC(=O)c1cc2c(=O)n3cccc(C)c3nc2n(Cc2cccnc2)c1=N	PNC inhibitor inconclusive
COc1ccc(CNc2cc(-c3ccccc3OC)ncn2)c(OC)c1	none (no result: PNC inhibitor, HTT aggregate)
CC(=O)Nc1ccc(S(=O)(=O)N2CCC(c3nc4ccccc4[nH]3)CC2)cc1	none
CCCCNCc1cc(OC)c(OCC(N)=O)cc1Br	PNC inhibitor -100
Cn1c(=O)c2c(nc(Oc3ccc4ccccc4c3)n2C)n(C)c1=O	HTT aggregate 1.4µM
Cn1c(N)c(C(=O)COC(=O)c2cc(C(F)(F)F)nc3ccccc23)c(=O)n(C)c1=O	HTT ATP protect inconclusive
CC(=O)c1ccc(N2CCN(S(=O)(=O)c3cccc4nonc34)CC2)cc1	none (no result: PNC inhibitor)
Cc1cc(C2=NNC(=NC3CC3)SC2)c(C)n1Cc1ccco1	HTT aggregate inconclusive
S=c1nc2ccccc2c2nc(-c3ccccc3)[nH]n12	HTT aggregate inconclusive
CCOc1ccc(NC(=O)CSc2nnc(C(C)C)n2CC)cc1	PNC inhibitor -119
CC(C)(C)C(=O)CSc1nc2ncc(Br)cc2[nH]1	PNC inhibitor -98
O=C(O)Cn1nc(-c2ccccc2)oc1=O	none
COc1cccc(NS(=O)(=O)c2cc(C)sc2C)c1	PNC inhibitor -100.0
CNC(=S)Nc1ccc2nc(C)c(C)nc2c1	none
CC1CC(=O)C2=C(C1)Nc1ccccc1N(C(=O)COc1ccccc1)C2c1ccco1 (centres undefined)	none
O=C1c2[nH]nc(-c3ccccc3O)c2C(c2ccccc2F)N1Cc1ccco1 (centres undefined)	none
O=C(O)CCn1ncc2ccccc2c1=O	none (no result: PNC inhibitor)
COc1ccc(S(=O)(=O)NC(C)C(=O)Nc2cccc(C(C)=O)c2)cc1 (centres undefined)	PNC inhibitor -111.7
Cc1occc1C(=O)Nc1sc2c(c1C(N)=O)CCCCC2	none
CCN=C1SC(C(=O)Nc2cccc(C(=O)O)c2)CC(=O)N1CC (centres undefined)	none
O=C(O)C1C(c2ccccc2)C(C(=O)OCCCO)C1c1ccccc1 (centres undefined)	none
CC1(CCc2ccccc2)NC(=S)N(c2ccccc2)N1 (centres undefined)	PNC inhibitor -124 (no result: HTT ATP protect)
CC1(C)CC(=O)N(c2ccccc2)C1(C)O (centres undefined)	PNC inhibitor -86
CN(C)C(=O)c1cc([N+](=O)[O-])ccc1O	none (no result: PNC inhibitor)
COc1ccccc1N1CCN(Cc2cn[nH]c2-c2ccc(F)cc2)CC1	none (no result: PNC inhibitor)
COc1ccc(-c2ncncc2-c2csc(C)n2)c(O)c1OC	none
Cc1nn(C)c(C)c1CNC(=O)c1cnn2c1NC(c1ccccc1)CC2C(F)(F)F (centres undefined)	none
O=[N+]([O-])c1cc2c(c(CSc3nnc(Nc4ccccc4)s3)c1)OCOC2	none
COC(=O)c1c(NC(=O)C2CC2)sc2c1CCCC2	PNC inhibitor inconclusive
O=c1c2ccccc2c(C=Nc2ccc(O)cc2)c(O)n1-c1nccs1	none (no result: PNC inhibitor)
O=C(C1CCCN1C(=O)c1cccs1)N1CCc2ccccc21 (centres undefined)	PNC inhibitor -97.9
C=CCn1c(CC#N)nnc1N1CCOCC1	PNC inhibitor -103
CN(C)c1ccc(NC(=O)c2cccc(C(=O)Nc3ccc(N(C)C)cc3)n2)cc1	none
O=C(CN1CCN(CC(=O)Nc2ccccc2Cl)CC1)Nc1ccc2c(c1)OCCO2	PNC inhibitor -100
CCCCNCc1cc(OCC)c(OCC(N)=O)cc1Br	none
Cc1c(C(=O)NCc2ccc3c(c2)OCO3)oc2ccc(S(=O)(=O)N3CCC(C)CC3)cc12	PNC inhibitor -100
CCCCNC(=O)Nc1nc(SCC(=O)OCC)n[nH]1	none (no result: PNC inhibitor)
COc1cc(OC)cc(C(=O)Nc2cccnc2)c1	none (no result: PNC inhibitor)
